The whole screen tested about 4,500 compounds, of which about 200 (4.4%) were called active. This excerpt belongs to a sample that is enriched for actives. A number with no mark means an inactive call.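 Rule for the calls: active = cell survival measured by absorbance rises more than 2.5-fold over infected cells without compound; inactive = the rest.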

This assay is described as follows: survival after telomere uncapping, modulators, primary screen, cell-based (AID 1259312).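 Note: virus expresses mutant telomerase RNA that uncaps telomeres and kills cells; compound added 2 days after infection so exposure lasts 3 days.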 To be noted: HCT116 + Ad-hTR-mut, MTT, 5 d; at 10 µM, hits give high values.
Take `O=C(O)Cn1c(O)c(/C=C2/C=c3ccccc3=NC2=O)sc1=S`: the fold change result was “inactive”. For `CCOC(=O)c1csc(N)n1` the value was 2.59 (active). Turning to `O=C(Nc1sc2c(c1C(=O)O)CCCCC2)c1cccs1`, the fold change was -1.49. Consider `O=S(=O)(Nc1cccc2ccccc12)N1CCCCC1`, for which the fold change was -1.29. For `CC(C)(C)c1[nH]nc2c1C(c1ccc(F)cc1)C(C#N)=C(N)O2` (stereo unspecified) the value was 1.28; for `O=C(CCCOc1ccc(Cl)cc1Cl)Nn1cnnc1`, 2.83 (active).

Turning to `CC(C)(C)c1[nH]nc2c1C1(C(=O)Nc3ccccc31)C(C#N)=C(N)O2` (stereo unspecified), the fold change is 4.19 (active).

Take `N#CC1=C(N)Oc2ccc(N)cc2C1c1cccnc1` (stereo unspecified): the fold change was 2.15. Regarding `c1csc(CNc2ccc(NCc3cccs3)cc2)c1`, the fold change was 1.24. For `O=S(=O)(c1ccccc1)N1CCc2ccccc21` the value was -1.19; for `N#CC1=C(N)Oc2c(c3ccccc3oc2=O)C12C(=O)Nc1ccc(Br)cc12` (stereo unspecified), 2.59 (active).

Consider `CC1(C)O[C@@H]2[C@H](O1)[C@@H](CO)O[C@H]2n1cnc2c(N)ncnc21`, for which the fold change was -1.14.

For the molecule `Nc1nonc1-c1ccccc1`, the fold change is -1.8.

Consider `N#Cc1c(N)nc2c(c1-c1cccc(Br)c1)CCCC2`, for which the fold change is 2.68 (active).

For the molecule `CN(C(=O)CSC(=S)N1CCCC1)c1ccccc1`, the fold change was 1.5. As to `Cc1ccc(S(=O)(=O)NC2CCCC2)cc1`, the fold change was -1.31.

`O=C1NC(=O)/C(=C/c2ccc(-c3ccc(Br)c(Cl)c3)o2)N1`: the fold change was -1.16. For `Cc1cc(C)nc(Sc2ccc3nsnc3c2[N+](=O)[O-])n1` the value was 2.01; for `CC1=C(C(=O)OCC2CCCO2)C(c2ccc(C)o2)C2=C(CC(C)(C)CC2=O)N1` (stereo unspecified), 2.87 (active). For `COC(=O)C1=C(C)NC(=S)NC1c1cccs1` (stereo unspecified) the value was 1.16; for `O=[N+]([O-])c1ccc(-n2nnc3ccccc32)c([N+](=O)[O-])c1`, -1.31; for `Cc1cc(C(F)(F)F)nn1CC(N)=O`, 3.13 (active). As to `Nc1c(Cl)cc(-c2nc3ccccc3o2)cc1Cl`, the fold change was 1.24. On to `O=c1n(Cc2ccon2)c2ccccc2n1Cc1ccon1`, for which the fold change is -2.68. `N#CC1=C(N)OC2=C(C(=O)CCC2)C12C(=O)Nc1ccccc12` (stereo unspecified): the fold change was 2.26. For `Brc1ccc2nc(SCCOc3ccccc3)[nH]c2c1` the value was -1.46; for `Cn1c(-c2ccc(Cl)cc2Cl)n[nH]c1=S`, 2.57 (active); for `O=[N+]([O-])c1ccc(NCCO)c([N+](=O)[O-])c1`, 1.74. Turning to `c1ccc2c(Cc3ccncc3)c3ccccc3nc2c1`, the fold change was -1.25. Next, `O=S(=O)(Nc1ccncc1)c1ccc(Cl)cc1`: -1.23; `Cc1ccc(C2C(C#N)=C(N)OC3=C2C(=O)CCC3)o1` (stereo unspecified): -2.21; `CC1(C)CC(=O)C2=C(C1)OC(N)=C(C#N)C2c1cc(Br)cs1` (stereo unspecified): -1.65.

In the case of `Cc1sc2ccccc2[n+]1CCCS(=O)(=O)[O-]`, the fold change was 2.97 (active). For `CCCNS(=O)(=O)c1cc(Cl)ccc1Cl` the value was -2.13; for `Nc1nc(SCCCOc2ccccc2)n[nH]1`, 1.24; for `CCOC(=O)C1CCN(C(=O)CC(C)C)CC1`, -1.61. For `Cc1[nH]nc2c1C1(CCOCC1)C(C#N)=C(N)O2`, the fold change is -1.27. For `COc1ccc(S(=O)(=O)N2CCN(C)CC2)cc1` the value was -1.28; for `NC(=S)NCCC[C@H](N)C(=O)O`, 1.05. Next, `CS(=O)(=O)N1CCc2ccccc2C1`: -1.26; `CN1CCc2c(sc(N)c2C#N)C1`: 1.58.

With `C=CCOC(=O)c1sc(NC(=O)c2cccs2)nc1C`, the fold change is -1.68. For `CCCCOC1CC[C@@]2(C)C(=CC[C@H]3[C@@H]4CC[C@H]([C@H](C)CCCC(C)C)[C@@]4(C)CC[C@@H]32)C1` (stereo partly specified), the fold change was -1.1. In the case of `O=C1C(=Cc2c[nH]c3ccccc23)C(=O)c2ccccc21`, the fold change is -1.41. On to `S=c1[nH]nc(Cc2cccc3ccccc23)o1`, for which the fold change was -2.84. For `Cc1cc(C)c(O)c(C(CC(C)C)c2cc(C)cc(C)c2O)c1` the value was -4.02; for `OCc1ccccc1O[C@@H]1O[C@H](CO)[C@@H](O)[C@H](O)[C@H]1O`, 1.37; for `CC(=O)C(C(C)=O)C(C(C)=O)C(C)=O`, 3.14 (active). Next, `O=[N+]([O-])c1ccc(S(=O)(=O)N2CCOCC2)cc1`: 2.47; `c1cnc(SCc2ccc3nsnc3c2)nc1`: 1.11.

With `O=c1[nH]c2ccccc2[nH]c1=O`, the fold change is 5 (active).

Turning to `O=C(O)CCCCCn1c(O)c(C2=c3cc(Br)ccc3=NC2=O)sc1=S`, the fold change result is “inactive”. As to `O=[N+]([O-])c1ccc2c(c1)oc1ccc(S(=O)(=O)N3CCCC3)cc12`, the fold change is 1.12.

As for `O=C(O)CCSc1ncnc2ccccc12`, the fold change was -3.11.

In the case of `CCCCNC(=O)C(=O)NCCCn1ccnc1`, the fold change was -3.64. For `O=C1NC(=S)N/C1=C\c1cc(Br)cc(Br)c1O` the value was -1.6; for `O=[N+]([O-])c1ccc(N2CCN(S(=O)(=O)c3ccc4ccccc4c3)CC2)cc1`, -1.1. Next, `Cn1c(=O)n(C)c2cc(S(=O)(=O)N3CCCCC3)ccc21`: -4.28; `CCCCCCCCCCCCCCC(CC(=O)O)C(=O)O` (stereo unspecified): 2.88 (active); `Cc1ccc(-c2c(C#N)c(N)nc3c2CCCC3)c(C)c1`: 1.09.

Regarding `CN(C)c1ccc(/C=C2\C(=O)ON=C2c2cccc(I)c2)cc1`, the fold change was -1.18.

In the case of `CCOC(=O)c1sc(N2N=C(C)/C(=C\c3ccc(C)o3)C2=O)nc1C`, the fold change was -1.12.

For `O=[N+]([O-])c1ccc(N2CCN(S(=O)(=O)c3ccc(Cl)cc3)CC2)cc1`, the fold change is -1.84. For `NC(=O)c1c(NC(=O)CN2CCCCC2)sc2c1CCCC2` the value was -1.75.

For `CC(=O)Nc1ccc(S(=O)(=O)N2CCCC2C(=O)NC2CC2)cc1` (stereo unspecified), the fold change is -1.03. In the case of `N#CC1=C(N)Oc2[nH]c(=O)[nH]c(=O)c2C1c1cccnc1` (stereo unspecified), the fold change is 1.23. With `Cc1cc(NC(=O)c2n[nH]c(=O)c3ccccc23)no1`, the fold change is -1.69. For the molecule `O=c1[nH]c(/C=C/c2ccc(Br)cc2)c([N+](=O)[O-])c(=O)[nH]1`, the fold change is 3.45 (active). Next, `COc1ccc(N/C=C(\C#N)C(N)=S)cc1OC`: -3.68. For `COc1ccc(S(=O)(=O)N2CCN(CCO)CC2)cc1`, the fold change was -1.24.

As to `CCOC(=O)c1nonc1N`, the fold change was 3.82 (active). Turning to `CN(Cc1cc([N+](=O)[O-])c(O)c2ncccc12)C1CCCCC1`, the fold change was 3 (active). As to `CC(C)NC(=O)C(=O)NC1CC(C)(C)NC(C)(C)C1`, the fold change was -2.38. Regarding `OCc1ccc(O)c2ncccc12`, the fold change was -7.69. For `Nc1ccc(S(=O)(=O)Nc2ccccc2)cc1` the value was -1.09; for `CS(=O)(=O)Nc1ccc(Br)cn1`, -1.27. Next, `c1ccc(-c2nc(Sc3nc(-c4ccccc4)nc4ccccc34)c3ccccc3n2)cc1`: -1.53. Next, `O=C(O)CSc1nc(SCc2ccccc2)nc2ccccc12`: 1.5. As for `CCOC(=O)c1cnn2cc(-c3[nH]ncc3[N+](=O)[O-])cnc12`, the fold change was -1.64. With `c1ccc(CCn2c(-c3ccccc3)csc2=Nc2ccccc2)cc1`, the fold change was -2.95. As to `CN1CC(C(=O)Nc2ccc3c4c(cccc24)CC3)CC1=O` (stereo unspecified), the fold change was 1.08. `COC1OC(COC(c2ccccc2)(c2ccccc2)c2ccccc2)C(O)C(O)C1O` (stereo unspecified): the fold change is 2.72 (active). As to `CCOC(=O)CN(C1=NS(=O)(=O)c2ccccc21)c1ccccc1`, the fold change was 1.02. For the molecule `OC(c1ccccc1)c1nc2ccccc2[nH]1` (stereo unspecified), the fold change is -1.08.

On to `COc1ccc(CC2=CN(C)CC3=C2OC(N)=C(C#N)C3c2ccc(OC)c(OC)c2)cc1OC` (stereo unspecified), for which the fold change is -1.28. For `Brc1ccc(-c2csc(N3CCOCC3)n2)cc1` the value was 1.56; for `O=C1c2ccc(Br)cc2C(=O)N1CNc1ccc(Br)cc1`, 2.94 (active); for `CC(C)OC(=O)/C(C#N)=C\c1cccn1C`, -3.04. For `O=C1NC(=S)S/C1=C\c1ccsc1` the value was -1; for `N#CC1=C(N)C(C#N)(C#N)[C@@H](c2cccc(Br)c2)[C@@H]2CN(Cc3ccccc3)CC=C12`, 1.73. Take `CC(C)(C)Sc1c(Br)cccc1Br`: the fold change is -2.29.

On to `O=[N+]([O-])c1ccc(OC2OC(CO)C(O)C(O)C2O)cc1` (stereo unspecified), for which the fold change is 1.11.

As for `Nc1nnc(SCc2ccc(Cl)cc2)s1`, the fold change is 1.21. For `N#CC1=C(N)n2c(s/c(=C\c3ccc(Br)cc3)c2=O)=C(C#N)C1c1ccc(Br)cc1` (stereo unspecified) the value was -1.13; for `Nc1cc(N2CCOCC2)ccc1[N+](=O)[O-]`, 3.38 (active).

As to `CC1(C)CC(=O)C2=C(C1)OC(N)=C(C#N)C2c1cccs1` (stereo unspecified), the fold change is 4.33 (active). With `N#CC(C#N)=Cc1ccc(-c2cccc(C(F)(F)F)c2)o1`, the fold change was 2.62 (active). For `Cc1ccn(-c2ccc([N+](=O)[O-])cc2)n1` the value was -1.59; for `NNC(=O)Cn1c2ccccc2c(=O)c2ccccc21`, 1.47. Next, `N=C(N)SCc1ccc(Cl)cc1`: 2.73 (active); `N#CC1=C(N)C(C#N)(C#N)C2=CCCC2C12CCCCC2` (stereo unspecified): 2.06; `O=c1[nH]nc(CSCc2csc(-c3ccccc3)n2)[nH]1`: “inactive”. For the molecule `N#Cc1sc2nc3c(cc2c1N)CCCC3`, the fold change is 1.19.

Regarding `CCCCC(CC)C(=O)N(CC#N)CC#N` (stereo unspecified), the fold change was -1.13. For `COC(=O)/C(C#N)=C\c1ccc(C)o1` the value was -2.41; for `N#CC(C(N)=S)=P(c1ccccc1)(c1ccccc1)c1ccccc1`, -1.25. Next, `O=C(C[n+]1ccccc1)c1cccs1`: 4.15 (active); `C=CCOC(=O)c1sc(NC(=O)c2ccco2)nc1C`: -1.45; `COc1cc(N=Cc2cc(Cl)cc(Cl)c2O)c(OC)cc1Cl`: “inactive”. Next, `Oc1ccc2ccccc2c1/C=N/c1ccccn1`: “active”; `O=[N+]([O-])c1ccc(N=Cc2cc(Br)cc([N+](=O)[O-])c2O)cc1`: “inactive”.

The values above are taken from PubChem BioAssay AID1259312 (Keith Lab, Institute of Cancer Science, University of …, 2017).
